Measured values: PubChem BioAssay AID651774 (Broad Institute, 2012)
Results with a measured potency or affinity are listed apart. The source made the active and inactive calls. No rule for the calls is given here.

test: HeLa cell viability loss – 24 h, dry powder, cytotoxicity control, dose response (AID 651774); settings: CellTiter-Glo ATP luminescence; series mostly up to 35 µM

Row | Compound | outcome
1 | CS(=O)(=O)c1cccc(CC(=O)NC2CCCC2)c1 | inactive
2 | N#Cc1cccc(CC(=O)NC2CCCC2)c1 | inactive
3 | O=C(Cc1ccc(-c2ccccc2)cc1)NC1CCC1 | inactive
4 | O=C(Cc1ccc(-c2ccccc2)cc1)NC1CCCC1 | inactive
5 | CN(Cc1ccc(N2CCCC2)cc1)c1nnn(C)n1 | inactive
6 | O=C(Cc1ccccc1)NC1CCCC1 | inactive
7 | CN1CCC(NC(=O)Cc2ccc(-c3ccccc3)cc2)CC1 | inactive
8 | CC(C)c1ccc(CNc2nnn(C)n2)cc1 | inactive
9 | O=C(Cc1ccc(-c2ccccc2)cc1)NCc1ccccc1 | inactive
10 | O=C(Cc1ccc(F)cc1)NC1CCCC1 | inactive
11 | CC(C)n1nnnc1NCc1ccc(N2CCCC2)cc1 | inactive
12 | O=C(NCc1ccc(-c2ccccc2)cc1)C1CCCC1 | inactive
13 | O=C(Cc1ccncc1)NC1CCCC1 | inactive
14 | CC(C(=O)NC1CCCC1)c1ccc(-c2ccccc2)cc1 (centres undefined) | inactive
15 | CCn1nnc(NCc2ccc(C(C)C)cc2)n1 | inactive
16 | Cn1nnc(NCc2ccc(C(F)(F)F)cc2)n1 | inactive
17 | CCn1nnnc1NCc1ccc(C(F)(F)F)cc1 | inactive
18 | N#Cc1ccc(CC(=O)NC2CCCC2)cc1 | inactive
19 | COc1cccc(CC(=O)NC2CCCC2)c1 | inactive
20 | Cc1ccc2cc3c(NC(=O)c4ccco4)nn(C)c3nc2c1 | inactive
21 | O=C(Cc1ccccc1Cl)NC1CCCC1 | inactive
22 | O=C(Cc1ccc(-c2ccccc2)cc1)N1CCC1 | inactive
23 | c1cc(N2CCCC2)ccc1CNc1nn[nH]n1 | inactive
24 | Cc1ccccc1CC(=O)NC1CCCC1 | inactive
